The results in this text go back to ChEMBL document CHEMBL3433997, “St. Jude Leishmania screening dataset” (2016).

In the assay the target is Glucose transporter (Leishmania mexicana) (UniProt O61059). The assay can be described thus: ST_JUDE_LEISH: Cytotoxicity at 2uM final concentration against transgenic Leishmania Mexicana promastigotes LmGT2 that are glucose transport deficient and complemented with the L. Mexicana glucose transporter 2. Activity is measured by DNA content using SYBR green in vitro. The class given is functional.
Consider `Cc1c(C)n(C2CCCCC2)c2ncnc(OC3CCN(CC(=O)N4CCCC4)CC3)c12`, for which the inhibition was determined as 1.38%.
`CC(C)c1ccc(NC(=O)NCC2CCCN(CCCCCNC(=O)/C=C/c3ccc(Cl)c(Cl)c3)C2)cc1` (stereo not given): the inhibition was 2.62%.
Turning to `COc1ccc(C(=O)C2CC2CN(C)CCC(O)c2ccc(Cl)c(Cl)c2)cc1` (stereo not given), the inhibition came to 4.55%.
Then `CCCNc1nc(Nc2ccccc2C)nc2ccccc12`, with 13.8%; and `CCOc1ccc2c(c1)N(C(=O)C=Cc1ccccc1)C(C)(C)c1ssc(=S)c1-2`, with 0.85%; and `Cc1cc(C2CCN(CCCCNC(=O)c3ccc(-c4ccc(C(F)(F)F)cc4)cc3)CC2)c(C)cc1OCC(N)=O`, with 0.73%.
`Cc1cc(OCCCN2CCC(NS(=O)(=O)c3ccc(Cl)c(Cl)c3)CC2)c2ccccc2n1`: the inhibition was found to be 4.76%.
With `CCCCCOc1ccc(C=NNc2nc(O)cc(-c3ccccc3)n2)cc1` the figure was 1.79%.
With `N=C(/N=C(/NCCCCCCN/C(=N\C(=N)Nc1ccc(Cl)cc1)N1CCOCC1)N1CCOCC1)Nc1ccc(Cl)cc1`, the inhibition came out at 9.37%.
Take `O=C(Nc1ccccc1)Nc1cccc(-c2ccc(-c3nc4cc(C(F)(F)F)ccc4[nH]3)cc2)c1`: the inhibition was found to be 5.45%.
`COc1cc(F)c2ncc(Cl)c(CCN3CCC(NCc4ccc5c(n4)NC(=O)CS5)CC3)c2c1`: the inhibition is -2.08%.
Turning to `CCN(CC)CCNc1ccc(Nc2ccnc3cc4ccccc4cc23)cc1`, the inhibition stood at 3.92%.
With `CS(=O)(=O)c1ccc2[nH]c(-c3cc(-c4ccc(OCCN5CCOCC5)cc4)cnc3N)nc2c1` the figure was 4.16%; with `CC(C)CNCc1cccc(-c2cccc(CNCCCN3CCN(C)CC3)c2)c1`, 4.44%.
With `COc1ccc(CNC2CCN(C)CC2)cc1-c1ccc(S(=O)(=O)NC2CCC2)cc1` the figure was 2.91%.
Then `N#CCCN1CCN(Cc2cccc(-c3ccc(-c4nc5cc(F)ccc5[nH]4)cc3)c2)CC1`, with 3.71%; and `Cc1ccc(CNC(=O)[C@H](CC(C)C)Nc2cc(C)nc(NCc3ccccc3C)n2)cc1`, with 3.14%.
Take `CCCCCCCN1CC[C@@H](CCCc2ccnc3ccc(OCCCCNC(N)=O)cc23)[C@@H](CC)C1`: the inhibition was found to be 2.79%.
Then `COc1ccc(Cl)cc1S(=O)(=O)Nc1cccc(CCN2CCC(N3CCCCC3)CC2)c1`, with 0.15%; and `Cc1cc(C(=O)CN2C(=O)NC3(CCOc4ccccc43)C2=O)c(C)n1Cc1ccco1` (stereo not given), with 3.86%; and `CN1CCN(C(C(=O)NCc2cc(Cl)cc(Cl)c2)c2ccccc2-c2ccsc2)CC1` (stereo not given), with 4.6%.
Then `CN(C)CC1CCCN1Cc1ccccc1-c1cnn(C)c(=O)c1Oc1cccc(C#N)c1` (stereo not given), with 3.52%; and `COc1ccc(CN(C)CCCCc2ccc(NC(=O)COc3cccc4sc5ccccc5c(=O)c34)cc2)cc1OC`, with 0.59%; and `O=S(=O)(NCCN1CCCC1)c1ccc(-c2ccc(CNCc3ccccc3)cc2)s1`, with 2.5%.
Then `O=C(c1ccccc1NN=C1C(=O)N(c2ccccc2)N=C1c1ccccc1)N1CCOCC1`, with 8.03%; and `CCCCCCNC(=O)C1Cc2c([nH]c3ccc(Br)cc23)C2(CCN(CCc3ccccc3)CC2)N1` (stereo not given), with 9.91%; and `COc1ccc2nc3cc(Cl)ccc3c(NCCCCCCNc3c4ccc(Cl)cc4nc4ccc(OC)cc34)c2c1`, with 9.4%.
Take `CCc1ccc(N2C(=O)C3C(Cc4ccc(OC(C)(C)C)cc4)NC4(C(=O)N(Cc5ccccc5)c5ccc(F)cc54)C3C2=O)cc1` (stereo not given): the inhibition is -1.06%.
With `Cc1cccc(C(=O)Nc2ccnc(N3CCC(N(C)Cc4ccc(C#N)cc4)CC3)c2)c1` the figure was 3.1%; with `COc1cc2c(cc1OCCN1CCC(N3CCCCC3)CC1)N(C(=O)/C=C/c1ccccc1Cl)CC2`, 1.83%; with `O=C(Nc1cccc(-c2cccc(CN3CCCC3)c2)c1)c1ccc(Cl)cc1`, 3.94%.
As to `O=C(NCc1ccccc1)NC(CCCN1CCC(Oc2cccc(Cl)c2)CC1)c1ccc(Cl)c(Cl)c1` (stereo not given), the inhibition is -0.18%.
On to `CC1CCNc2ccc(Cc3cnc(N)nc3N)cc21` (stereo not given), for which the inhibition was 2.05%.
Then `O=C(/C=C/c1ccc(Cl)c(Cl)c1)NCCCN1CCC(c2c[nH]c3ccccc23)CC1`, with 6.57%; and `COc1ccc(CN2CCC(CNCCc3ccccc3Oc3ccccc3)CC2)cc1`, with -2.59%; and `Cc1sc(CNCCCNc2cc(=O)c3ccccc3[nH]2)c(I)c1C`, with 1.68%.
On to `c1ccc(-c2cc(NCCCCCCCCNc3cc(-c4ccccc4)nc4ccccc34)c3ccccc3n2)cc1`, for which the inhibition worked out at 83.4%.
Regarding `O=C(/C=C/c1ccc(Cl)c(Cl)c1)NCCCCCN1CCN(C(=O)Nc2cccc(F)c2)CC1`, the inhibition stood at 2.33%.
For the molecule `CC(C)C1=CC(=NOS(=O)(=O)c2ccccc2)C=C(C(C)C)C1=O`, the inhibition is -0.38%.
With `Cc1cccc(CN2CCN(c3ncc(C(=O)NC4CC4)cc3Cl)CC2)c1` the figure was 2.71%.
